# FBPA coupling cs – qHTS Assay for Inhibitors of Fructose-1,6-bisphosphate Aldolase from Giardia Lamblia: Coupling assay counterscreen; coupling enzyme system counterscreen, AmpLite Red fluorescence; activity change, negative = inhibition, % at 58.2 µM, hits read low; 290,000 tested, 0.67% active; AID 2472, 2010; in the data active = activity change below about -30%
#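 Activity here indicates interference with the coupling reaction, not aldolase inhibition. Compounds at 57.5 uM final met coupling enzymes for 10 min at RT; substrate and AmpLite Red detection followed, with a 525/598 nm fluorescence read after 20 min.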
# Tau FP inhib – qHTS for Inhibitors of Tau Fibril Formation, Fluorescence Polarization. Microtubule-associated protein tau (Homo sapiens), P10636. K18 P301L tau heparin fibrillization, Alexa594 FP, 6 h. Potency, µM (series often up to 57.7 µM), actives largely listed as inhibitors. 280,000 tested, 0.39% active. AID 1468, 2008; also: nearly all actives have a fitted effect of over 55% in size
# Target sequence (P10636 561-689 P618L limits assumed): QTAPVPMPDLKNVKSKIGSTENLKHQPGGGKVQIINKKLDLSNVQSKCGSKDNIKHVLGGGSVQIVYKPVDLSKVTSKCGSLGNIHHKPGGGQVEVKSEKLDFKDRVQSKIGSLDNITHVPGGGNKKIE
#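 Quantitative HTS format: compounds meet 15 uM recombinant K18 P301L tau and Alexa 594-tau tracer in 100 mM sodium acetate pH 7; 20 uM heparin triggers fibrillization at 37 C over 6 hr; FP gives the signal.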
# Tau fluor cs – Counterscreen qHTS for Inhibitors of Tau Fibril Formation, Fluorescence Polarization; 280,000 tested, 0.93% active; Potency, µM (titrated, usually from 57.7 µM); AID 1463, 2008; tau K18 P301L Alexa594 fluorescence, heparin fibrillization; also: nearly all actives have a fitted effect of over 55% in size
#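 Human K18 P301L tau (15 uM unlabeled plus 0.24 uM Alexa 594-labeled, final) in 100 mM sodium acetate pH 7 was mixed with compound and 20 uM heparin and incubated 6 hr at 37 C.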
# USP1 inh – Inhibitors of USP1/UAF1: Primary Screen; AID 743255, 2014; 390,000 tested, 0.23% active; recombinant USP1/UAF1, Ub-Rhodamine cleavage fluorescence; Potency, µM (top dose mostly 57.1 µM), hits mostly inhibitors; also: nearly all actives have a fitted effect of over 60% in size
#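 USP1/UAF1 complex at 1 nM was preincubated with compound for 15 min at room temperature, then Ub-Rho substrate (150nM final) was added. Fluorescence (480/540 nm) was read kinetically, 6 reads every 60 seconds.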
# Tau ThT inhib – qHTS for Inhibitors of Tau Fibril Formation, Thioflavin T Binding. Microtubule-associated protein tau (Homo sapiens), P10636. recombinant tau K18 P301L, heparin-induced fibrillization, ThT fluorescence. Potency, µM (series often up to 57.4 µM), usual class: inhibitors. 270,000 tested, 2.1% active; also: nearly all actives have a fitted effect of over 55% in size
#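 Using a mix of unlabeled (15 uM) and Alexa 594-labeled (0.24 uM) tau K18 P301L, heparin-triggered fibrillization over 6 hr at 37 C was scored by ThT fluorescence.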
# A number is an active result; i = inactive; ? = inconclusive; nt = no result given; ! = not confirmed by another sample; [ ] = remark or other dose. Compounds with a hit are over-represented: about 2.3% of the library has one in this group of screens. Unless noted, calls follow the shape of the dose curve; as a rule, active = well fitted curve in the direction sought with a large enough effect; inconclusive = small, poorly fitted or top-dose-only effect, or another doubt; inactive = no such curve, though single readings can be large; an effect the other way counts as inactive or inconclusive.
SMILES,FBPA coupling cs,Tau FP inhib,Tau fluor cs,USP1 inh,Tau ThT inhib
CCOc1ccccc1C(=O)Nc1ccc2nc3c(c(Nc4ccc(OC)c(OC)c4)c2c1)CCCC3,nt,i,?,i,10µM
Cc1nc(Nc2ccc(F)cc2)nc(Nc2ccc(F)cc2)c1[N+](=O)[O-],i,i,i,i,i
Cc1ccc(NC(=O)c2ccc(NC(=O)CCS(=O)(=O)c3cccs3)cc2)cc1F,nt,?,i,i,i
CCOC(=O)N1CCN(S(=O)(=O)c2ccc(C(=O)NNc3nc4c(C)cc(C)cc4s3)cc2)CC1,i,i,i,i,i
COc1ccc(-c2nc3cc(NC(=O)Cc4ccc(Cl)cc4)ccc3o2)cc1OC,nt,i,i,?,i
CC1(C)CC(=O)C2=C(C1)NC1=C(C(=O)c3ccccc31)C2c1ccc(O)cc1 (centres undefined),i,i,?,i,18µM
Cc1[nH]n(-c2ccc([N+](=O)[O-])cc2)c(=O)c1C=NCCc1ccc(S(N)(=O)=O)cc1,i,i,i,i,i
CC(C)c1ccc(NC(=O)Cn2cc(S(=O)(=O)N3CCN(c4ccccc4F)CC3)c3ccccc3c2=O)cc1,nt,?,i,i,i
Cc1[nH]n2c(=O)cc(-c3ccc(Cl)cc3)nc2c1-c1ccccc1,nt,i,?,?,14µM
C(=N\c1c(-c2ccccc2)nc2n1CCS2)/c1ccccc1,i,?,?,i,22µM
Cc1cccc(N=C2NC(=O)/C(=C/C=C/c3ccco3)S2)c1,i,i,i,i,5µM
COC(=O)CCC(=O)OC1(C)C(=O)C2=CN(CC3CC3)C(c3ccc(OC)cc3)=CC2=C(Br)C1=O (centres undefined),-32.2,?,i[11.6 µM],31.6µM,11.2µM!
O=C(c1ccc([N+](=O)[O-])cc1)n1nc(-c2ccccc2)nc1NCc1ccccc1,i,i,i,i,i
Cc1ccccc1NS(=O)(=O)c1ccc2[nH]cc(C(=O)NC3CCCCC3)c(=O)c2c1,nt,28µM,?,i,i
O=c1oc2c(CN3CCCCC3)c(O)ccc2cc1-c1nc2ccccc2[nH]1,i,i,i,28µM,?
Cc1nn(-c2ccccc2)c(N)c1N=Nc1ccccc1,i,i,?,?,8.9µM
CC(C)(C)C1CCC(=NNc2ccc(S(N)(=O)=O)cc2[N+](=O)[O-])CC1 (centres undefined),i,i,?,i,13µM
O=c1oc(-c2ccc([N+](=O)[O-])cc2)nc2ccc(O)cc12,i,i,?,i,13µM
CCCCCCCNC(=O)C1(CC2CC(c3cccc(Br)c3)=NO2)CCNCC1 (centres undefined),i,nt,nt,?,nt
S=c1[nH]c(-c2ccccc2)cn1/N=C/c1cccc2ccccc12,i,i,?,i,3.55µM
COc1cc(N=Nc2ccccc2C(=O)O)ccc1O,i,i,i,i,7.1µM
O=C(/C=C/c1ccc(Br)cc1)NC(=S)NNC(=O)c1ccco1,i,i,i,i,15.8µM
Cc1ccc(C)c(N2CCN(S(=O)(=O)c3cc4c(cc3Cl)NC(=O)CO4)CC2)c1,i,nt,nt,i,nt
COc1ccc(NC2=Nc3cccc4cccc2c34)cc1,i,?,?,i,13µM
CN(C)c1ccc(/C=N/NC(=O)c2cnc3ccccc3c2)cc1,i,i,i,i,0.63µM
SMILES,FBPA coupling cs,Tau FP inhib,Tau fluor cs,USP1 inh,Tau ThT inhib
O=C(/C=C/c1ccc(Cl)c([N+](=O)[O-])c1)Nc1ccc(N2CCCC2)cc1,i,i,18µM[quencher],i,0.89µM
CCOC(=O)c1ccc(-n2c(N)c(C(=O)OC)c3nc4ccccc4nc32)cc1,nt,i,i,i,i
CN(C)c1ccc(-c2ccc3ncnc(N(C)Cc4ccco4)c3c2)cc1,i,nt,nt,nt,nt
COC(=O)c1ccc(NS(=O)(=O)c2ccc3[nH]c4c(c3c2)CCCCC4)cc1,nt,?,4µM[quencher],i,i
CC(C)C(=O)N[C@H]1CCCN1C(=O)/C=C\c1ccccc1,i,i[11.6 µM],i[11.6 µM],nt,i[11.5 µM]
COc1ccc(Cl)cc1C(Nc1cccnc1)c1ccc2cccnc2c1O (centres undefined),i,?,i,i,28µM
O=C(CCl)N1c2ccccc2Oc2ccc3ccccc3c21,nt,nt,nt,22µM,nt
CC(C)c1ccc(OCC(=O)N(Cc2ccccc2)c2ccccn2)cc1,i,i,i,i,i

# Screening data deposited in PubChem by National Center for Advancing Translational Sciences (NCATS).
